ELG1 repair inh = ELG1-dependent DNA repair inhibition. HEK293T ELG1-luciferase reporter, luminescence, 16 h; DNA damage induced by 5-fluorouridine. Potency, µM (doses to about 46.1 µM), hits mostly inhibitors. 330,000 tested, 2.3% active; note: nearly all actives have a fitted effect of over 55% in size
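Reporter activity after DNA damage by 5-fluorouridine is monitored. Compound-treated cells incubate 16 hr at 37 °C, then ONE-Glo is added for 30 min before luminescence reading.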
KB-V1 cytotox = KB-V1 MDR subline cytotoxicity. KB-V1 MDR cells viability, CellTiter-Glo, 72 h. 400,000 tested, 3.4% active. Potency, µM (titrated, usually from 46.1 µM), hits mostly cytotoxic; note: nearly all actives have a fitted effect of over 60% in size
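KB-V1, DMEM (no phenol red) + 10% FBS; cpd pin-transferred, titration series; 72 h, 37 degrees C; CellTiter-Glo, luminescence. Data normalized, curve-fit.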
KB-3-1 cytotox = kills parental KB-3-1 adenocarcinoma cells; Potency, µM (top dose mostly 46.1 µM), hits mostly cytotoxic; KB-3-1 viability, CellTiter-Glo ATP luminescence, 72 h; 400,000 tested, 1.4% active; note: nearly all actives have a fitted effect of over 60% in size
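Cytotoxicity measured as CellTiter-Glo luminescence after 72 h at 37 C. Compound titrations were pinned onto drug-naive KB-3-1 parental adenocarcinoma cells grown in DMEM with 10% FBS, and normalized data fitted to concentration-response curves.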
SW480 rereplic = inducers of DNA re-replication in SW480 colon cancer cells; SW480 DNA re-replication, Hoechst DNA content imaging, 48 h; Potency, µM (titrated, usually from 46.1 µM), actives largely listed as activators; 340,000 tested, 1.8% active; AID 624297; note: nearly all actives have a fitted effect of over 55% in size
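Treated cells incubate 48 hr (37 C, 5% CO2), are stained 40 min with Hoechst, and nuclear fluorescence is enumerated; a rise in nuclei with high DNA signal marks re-replication.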
MCF10A rereplic = inducers of DNA re-replication in MCF 10A breast cells; 350,000 tested, 2.9% active; MCF 10A DNA re-replication, Hoechst nuclear intensity, 48 h; AID 624296; Potency, µM (highest dose often 46.1 µM), actives largely listed as activators; note: nearly all actives have a fitted effect of over 50% in size
Of the large screens only hits and unclear results are named; the others gave an inactive call. Rows were chosen to be rich in hits. Some 8.1% of all compounds tested hit in one or more screens of this group. Calls come from the whole dose curve; as a rule, active = well fitted curve in the direction sought with a large enough effect; inconclusive = small, poorly fitted or top-dose-only effect, or another doubt; inactive = no such curve, though single readings can be large; an effect the other way counts as inactive or inconclusive.

Cn1c(-c2ccc3c(c2)OCO3)cnc1NCc1ccccc1	KB-V1 cytotox 13µM, KB-3-1 cytotox inconclusive, SW480 rereplic inconclusive, MCF10A rereplic 25.9µM
C/C(=N\Nc1cc(Cl)nc(C)n1)c1ccccc1	ELG1 repair inh inconclusive, KB-3-1 cytotox inconclusive
COc1cccc(C(=O)CN2C3=NCCCN3c3ccccc32)c1	none
COc1ccc(-c2nnn(Cc3ccccc3)n2)cc1OC	none
Cc1ccc(Oc2c(C)nc(-c3ccccc3)[nH]c2=O)cc1	ELG1 repair inh inconclusive
Cc1ccc(NC(=O)CCC(=O)N/N=C/c2ccccc2O)cc1	ELG1 repair inh inconclusive
COc1ccccc1N1CCN(C(=O)CCCCCn2c(=S)[nH]c3cc4c(cc3c2=O)OCO4)CC1	none (no result: ELG1 repair inh, SW480 rereplic, MCF10A rereplic)
CCN(C1CCCCC1)S(=O)(=O)CCNC(=O)c1ccc2c(c1)OCO2	none
Cc1ccc(C(=O)Nc2nc(C)c(C(=O)Nc3ccc4c(c3)CCC4)s2)cc1	ELG1 repair inh inconclusive, KB-V1 cytotox 2.9µM, KB-3-1 cytotox 21µM, SW480 rereplic 5.8µM, MCF10A rereplic 1µM
C=CCn1c(=O)c2c3c(sc2n2c(Nc4ccccc4)nnc12)CCCC3	ELG1 repair inh 21µM, KB-V1 cytotox inconclusive, KB-3-1 cytotox inconclusive
CC(=O)c1c(C)[nH]c(C(=O)OCc2ccccc2F)c1C	ELG1 repair inh inconclusive, KB-V1 cytotox 4.61µM
COc1ccc(CCNC(=O)CCN2C(=O)C(C)Oc3ccc(C)cc32)cc1OC (centres undefined)	KB-V1 cytotox 8.2µM
CCN(CC(=O)Nc1c(C(=O)OC)[nH]c2ccc(Cl)cc12)c1ccc2c(c1)OCO2	ELG1 repair inh 23µM, KB-V1 cytotox inconclusive, MCF10A rereplic inconclusive
O=C1/C(=C\c2ccc(O)c(O)c2)SC(=S)N1Cc1ccccc1	ELG1 repair inh inconclusive, KB-V1 cytotox inconclusive, KB-3-1 cytotox inconclusive, SW480 rereplic inconclusive
CCN1CCN(C(=O)c2cc3c(s2)-c2ccccc2S(=O)(=O)C3)CC1	none
Nc1ccc(Br)cc1C(NCC(=O)O)c1ccccc1 (centres undefined)	SW480 rereplic 6.5µM
O=C(Nc1cccc(Cl)c1)c1cccc(Oc2ccc([N+](=O)[O-])cc2Cl)c1	ELG1 repair inh inconclusive, KB-V1 cytotox inconclusive, SW480 rereplic 4.11µM, MCF10A rereplic inconclusive
COc1ccc(C(=O)COC(=O)C(CCCCN2C(=O)C3C4C=CC(C4)C3C2=O)N2C(=O)C3C4C=CC(C4)C3C2=O)cc1 (centres undefined)	ELG1 repair inh 5.8µM, KB-V1 cytotox inconclusive
Oc1c(CN2CCN(c3ccccn3)CC2)cc(Cl)c2cccnc12	ELG1 repair inh inconclusive, KB-V1 cytotox 5.2µM, KB-3-1 cytotox inconclusive, SW480 rereplic 7.3µM, MCF10A rereplic inconclusive
O=C(Cc1ccccn1)c1ccc(Cl)cc1	ELG1 repair inh inconclusive
CCOC(=O)C1CCC(=O)C1 (centres undefined)	KB-V1 cytotox inconclusive (no result: ELG1 repair inh)
COc1ccc(CCNC(=O)CCc2c(C)nc3c(c(C)nn3-c3ccc(C)c(C)c3)c2C)cc1OC	none (no result: ELG1 repair inh, SW480 rereplic, MCF10A rereplic)
COc1ccc(CCNC(=S)Nc2ccccc2)cc1	ELG1 repair inh inconclusive
Cc1cccc(N2CN=c3s/c(=C\c4ccncc4)c(=O)n3C2)c1	ELG1 repair inh inconclusive
Cc1ccc(C(NC(=O)CN2C(=O)NC3(CCCC3)C2=O)c2ccccc2)cc1 (centres undefined)	none
Cc1cc(C)cc(CC(=O)N2CCC2(C)C(=O)NS(=O)(=O)c2ccc(Cl)s2)c1 (centres undefined)	none (no result: ELG1 repair inh, SW480 rereplic, MCF10A rereplic)
COc1ccc(C2=NOC(C3(S(=O)(=O)c4ccccc4)CC(O)C3)C2)cc1 (centres undefined)	none (no result: ELG1 repair inh)
Cc1cc(Br)ccc1NC(=O)CN(C)C(=O)CSC(=S)N1CCCC1	ELG1 repair inh inconclusive, KB-V1 cytotox 13µM
COc1cccc(C2=CC(=O)C[C@H](c3ccc4c(c3)OCO4)C2)c1OC	ELG1 repair inh inconclusive
COCCCNC(=O)COc1ccc(Br)cc1Cl	ELG1 repair inh inconclusive, KB-V1 cytotox 21µM
CNC(=O)/C(C#N)=C/c1c(N(Cc2ccccc2)Cc2ccccc2)nc2ccccn2c1=O	ELG1 repair inh 18µM, KB-V1 cytotox 2.6µM
CN(C1=C(N2CCCCC2)C(=O)c2ccccc2C1=O)c1ccccc1	MCF10A rereplic inconclusive
CCOC(=O)c1[nH]c2ccccc2c1NC(=O)c1ccc(Br)o1	ELG1 repair inh 23µM, KB-V1 cytotox inconclusive
NC(=O)NC(=O)CN1C(=O)NC(c2ccccc2)(c2ccccc2)C1=O	none
COc1c(C)cc(C(=O)C2CCCN(C(=O)c3cccc(-n4cccn4)c3)C2)cc1C (centres undefined)	ELG1 repair inh 23.1µM
CNC(=S)N(CCc1c(C)[nH]c2ccc(C)cc12)Cc1ccc(OC)c(OC)c1	ELG1 repair inh inconclusive
Nc1c(C(=O)Nc2cccc(Cl)c2Cl)sc2nc(-c3cccnc3)ccc12	SW480 rereplic 9.2µM, MCF10A rereplic 5.17µM
O=c1c(Cl)c(NCCCO)cnn1-c1nc2ccccc2[nH]1	ELG1 repair inh inconclusive, KB-3-1 cytotox inconclusive, SW480 rereplic inconclusive, MCF10A rereplic 2.9µM
CCN1CCN(c2nc(-c3ccccc3)c3ccccc3n2)CC1	SW480 rereplic 21µM, MCF10A rereplic 15µM
CCOC(=O)C1=CCN(S(=O)(=O)c2ccccc2C)C1c1cccc(Cl)c1 (centres undefined)	KB-V1 cytotox 21µM, KB-3-1 cytotox inconclusive (no result: ELG1 repair inh, SW480 rereplic, MCF10A rereplic)
O=c1c2ccccc2oc2cc(-c3ccc4[nH]ccc4c3)ccc12	KB-3-1 cytotox inconclusive, SW480 rereplic 4.11µM, MCF10A rereplic inconclusive (no result: ELG1 repair inh)
O=C(C1=NN[C@@H]2C(=O)N(c3cccc(F)c3)C(=O)[C@H]12)C(c1ccccc1)c1ccccc1	none (no result: SW480 rereplic)
COC(=O)c1ccccc1NC(=O)CSc1ccccc1	none
O=C(C=Cc1ccccn1)c1ccccc1	KB-3-1 cytotox inconclusive, SW480 rereplic inconclusive, MCF10A rereplic 3.3µM (no result: ELG1 repair inh)
CNC(=O)C1C(=S)NC(N)=C(C#N)C1c1ccccc1 (centres undefined)	SW480 rereplic 3.3µM, MCF10A rereplic inconclusive
CNC(=S)N(Cc1cccs1)Cc1cc2cc(OC)ccc2[nH]c1=O	ELG1 repair inh inconclusive, KB-V1 cytotox inconclusive (no result: SW480 rereplic)
Cc1ccc(C(=O)Nc2ccc3c(c2)N(C)C(=O)c2ccccc2S3)cc1	KB-V1 cytotox inconclusive, KB-3-1 cytotox 16µM (no result: ELG1 repair inh, SW480 rereplic, MCF10A rereplic)
Cc1ccc(NC(=O)c2sc3nc(-c4ccncc4)ccc3c2N)cc1	none (no result: ELG1 repair inh, SW480 rereplic, MCF10A rereplic)
Cc1ccc(CNC(=O)c2ccc(Cn3nc(C)c(Cl)c3C)o2)cc1	none
CC(=O)c1ccc(Sc2nnnn2-c2ccccc2)c([N+](=O)[O-])c1	KB-V1 cytotox inconclusive, KB-3-1 cytotox inconclusive, SW480 rereplic inconclusive, MCF10A rereplic inconclusive
Cc1ccc(C2CC(=O)C=C(NCC(C)C)C2)cc1 (centres undefined)	KB-V1 cytotox inconclusive, KB-3-1 cytotox inconclusive, MCF10A rereplic inconclusive
CCn1c([N+](=O)[O-])nc2c1c(=O)[nH]c(=O)n2C	ELG1 repair inh inconclusive, KB-V1 cytotox inconclusive, KB-3-1 cytotox inconclusive, SW480 rereplic 8.2µM, MCF10A rereplic 5.8µM

Screening data: PubChem, National Center for Advancing Translational Sciences (NCATS)
